From PubChem BioAssay
HT1080NT lethal: kills 2HG-producing HT-1080-NT fibrosarcoma cells; hit rate 1.6% among 360,000; AID 686970; HT-1080-NT fibrosarcoma viability, CellTiter-Glo ATP luminescence, 48 h; Potency, µM (doses to about 46.1 µM), for the others: at the top dose activity, negative = less viability, usual class: cytotoxic;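 further: NT is the 2HG producing partner of a matched IDH1 knockdown line; 0% = DMSO-treated cells and -100% = media-only wells without cells; nearly all actives have a fitted effect of over 55% in size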
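Viability of the 2HG-overproducing fibrosarcoma line after 48 hours of compound exposure at 37 degrees C was determined by luminescence with CellTiter-Glo, and concentration-effect curves were then fitted and categorized.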
KB-V1 MDR tox: kills drug-selected multidrug resistant KB-V1 cells; KB-V1 MDR cells viability, CellTiter-Glo, 72 h; Potency, µM (highest dose often 46.1 µM), actives largely listed as cytotoxic; hit rate 3.4% among 400,000; further: on the % scale 0 is the no-effect control and ±100 the full control effect; nearly all actives have a fitted effect of over 60% in size
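Drug-selected KB-V1 cells, grown in DMEM lacking phenol red with 10% FBS, receive compound titrations; after three days at 37 degrees C, surviving cell ATP is quantified by CellTiter-Glo luminescence and responses normalized and curve-fitted.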
HT1080 IDH1KD tx: toxicity to HT-1080 IDH1 knockdown cells (counter line) | HT-1080 IDH1 knockdown viability, ATP luminescence, 48 h | Potency, µM (titrated, usually from 46.1 µM), without a hit: at the top dose activity, negative = toxicity, actives largely listed as cytotoxic | hit rate 2% among 360,000 | AID 686971;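 further: 0% = DMSO wells and -100% = cell-free medium wells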
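Cytotoxicity counter-line: IDH1KD HT-1080, 48 h, CellTiter-Glo. Curves classed by r2, magnitude and activity.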
KB-3-1 tox: KB-3-1 parental cell cytotoxicity. KB-3-1 viability, CellTiter-Glo ATP luminescence, 72 h. Potency, µM (titrated, usually from 46.1 µM), usual class: cytotoxic. hit rate 1.4% among 400,000. AID 1347075; further: on the % scale 0 is the no-effect control and ±100 the full control effect; nearly all actives have a fitted effect of over 60% in size
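Here the drug-naive KB-3-1 line serves as comparator for MDR sub-line selectivity; cells received compound titrations, 72 h at 37 °C, then CellTiter-Glo readout.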
ATXN viability: reduces viability in counter-screen for ATXN expression inhibitors; S2 cells (HEK-293 line with an ATXN2-luciferase reporter) viability, CellTiter-Fluor protease fluorescence, 24 h; Potency, µM (doses to about 56.7 µM), usual class: cytotoxic; hit rate 0.49% among 400,000; AID 651635; further: nearly all actives have a fitted effect of over 40% in size
ATXN2 expr inh: inhibitors of ATXN2 expression; HEK-293 ATXN2-luciferase reporter, luminescence, 24 h; Potency, µM (highest dose often 57 µM), for inactives: top-dose activity change, negative = inhibition, hits mostly inhibitors; hit rate 0.72% among 360,000; further: on the % scale 0 is the no-effect control and ±100 the full control effect; nearly all actives have a fitted effect of over 55% in size
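qHTS (up to 57 uM final) was run with 24 h compound exposure of reporter cells at 37 °C. Each well was multiplexed: SteadyGlo luminescence measured ATXN2-luciferase expression after a fluorogenic Gly-Phe-AFC viability readout (25 uM final).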
The depositor's hits bear a star; ! = a repeat was not active; [ ] = another dose, or the depositor's remark. Rows were chosen to be rich in hits. Some 6.2% of all compounds tested hit in one or more screens of this group. The call rests on the fitted dose curve; in most records, active means well fitted curve in the direction sought with a large enough effect; inconclusive means small, poorly fitted or top-dose-only effect, or another doubt; inactive means no such curve, though single readings can be large; an effect the other way counts as inactive or inconclusive. Potency means the concentration at half of the fitted maximal effect.

What do the screens show for `Oc1ccccc1-c1nc(N2CCCC2)c2ccccc2n1`?
HT1080NT lethal: 11.6%; KB-V1 MDR tox: inactive; HT1080 IDH1KD tx: 12.7%; KB-3-1 tox: inactive; ATXN viability: inactive; ATXN2 expr inh: 7.9%

Results for Cc1oc(-c2ccccc2F)nc1CN1CCC(C(=O)NCCC2=CCCCC2)CC1 ?
HT1080NT lethal: -22.5%; KB-V1 MDR tox: 8.2µM*; HT1080 IDH1KD tx: -2.4%; KB-3-1 tox: inconclusive; ATXN viability: inconclusive; ATXN2 expr inh: -28.2%

How did Cc1ccc(S(=O)(=O)N2CCCCC2)cc1C(=O)NCCc1ccccc1 do in these assays?
HT1080NT lethal: -2.0%; KB-V1 MDR tox: inconclusive; HT1080 IDH1KD tx: -1.2%; KB-3-1 tox: inactive; ATXN viability: inactive; ATXN2 expr inh: -5.2%

Results for CC(=Nc1ccccc1)C1=C(O)CCCC1=O ?
HT1080NT lethal: 6.2%; KB-V1 MDR tox: inactive; HT1080 IDH1KD tx: 23.7%; KB-3-1 tox: inactive; ATXN viability: inactive; ATXN2 expr inh: -3.6%

What do the screens show for `CNc1nc(NCc2ccc(C)cc2C)c2sccc2n1`?
HT1080NT lethal: inconclusive; KB-V1 MDR tox: inconclusive; HT1080 IDH1KD tx: inconclusive; KB-3-1 tox: inactive; ATXN viability: inconclusive; ATXN2 expr inh: inconclusive

What do the screens show for `CC1(COc2ccc3c(c2)ncn3-c2ccc3cccc(N4CCC(N)CC4)c3n2)COC1`?
ATXN2 expr inh: 12.2µM*

Results for Cc1cc(C)n2c(Br)c(CSc3nc4ccccc4o3)nc2n1 ?
HT1080NT lethal: -5.4%; KB-V1 MDR tox: 20.6µM*; HT1080 IDH1KD tx: 1.7%; KB-3-1 tox: inactive; ATXN viability: inactive; ATXN2 expr inh: 42.8%

What do the screens show for `COc1ccc(-n2c(CCC(=O)O)ccc2-c2ccccc2)cc1`?
HT1080NT lethal: -6.1%; KB-V1 MDR tox: inactive; HT1080 IDH1KD tx: -0.4%; KB-3-1 tox: inactive; ATXN viability: inactive; ATXN2 expr inh: 11.6%

How did O=C(CCS(=O)(=O)c1cc(Br)cc2c1N(C(=O)C1CC1)CC2)Nc1ccc(F)cc1 do in these assays?
KB-V1 MDR tox: inactive; KB-3-1 tox: inactive; ATXN viability: inactive; ATXN2 expr inh: 8.3%

How did CCOC(=O)c1c(C)[nH]c(C(=O)OCC(=O)Nc2cc(Cl)ccc2OC)c1C do in these assays?
HT1080NT lethal: -18.6%[9.24 µM]; KB-V1 MDR tox: 9.2µM*; HT1080 IDH1KD tx: inconclusive; KB-3-1 tox: inactive; ATXN viability: inactive; ATXN2 expr inh: -31.4%

What do the screens show for `Cc1ccc(C)c(CSc2nc3[nH]ncc3c(=O)[nH]2)c1`?
HT1080NT lethal: 1.3µM*; KB-V1 MDR tox: 0.517µM*; HT1080 IDH1KD tx: 1.84µM*; KB-3-1 tox: 1.16µM*; ATXN viability: inactive; ATXN2 expr inh: -10.5%

How did CCCCCCCCN1[C@@H](CC(=O)OCC)c2cc(F)ccc2S1(=O)=O do in these assays?
HT1080NT lethal: -0.4%; KB-V1 MDR tox: 14.6µM*!; HT1080 IDH1KD tx: -5.5%; KB-3-1 tox: inconclusive; ATXN viability: inactive; ATXN2 expr inh: -15.1%

What do the screens show for `O=C1CSC(=S)N1Cc1cccnc1`?
HT1080NT lethal: inconclusive; KB-V1 MDR tox: 2.91µM*; HT1080 IDH1KD tx: inconclusive; KB-3-1 tox: 4.61µM*; ATXN viability: inconclusive; ATXN2 expr inh: inconclusive

Results for Cc1cc(C(=O)N/N=C/c2ccco2)c2ccccc2n1 ?
HT1080NT lethal: -14.9%; KB-V1 MDR tox: inactive; HT1080 IDH1KD tx: -23.8%; KB-3-1 tox: inactive; ATXN viability: inactive; ATXN2 expr inh: 0.8%

What do the screens show for `COc1cc([C@@H]2c3cc4c(cc3[C@H](O)[C@H]3COC(=O)[C@@H]23)OCO4)cc(OC)c1OC`?
KB-V1 MDR tox: inconclusive; KB-3-1 tox: 1.84µM*; ATXN2 expr inh: inconclusive

How did O=C(N/N=C/c1ccccn1)c1[nH]c2ccc([N+](=O)[O-])cc2c1-c1ccccc1 do in these assays?
HT1080NT lethal: inconclusive; KB-V1 MDR tox: inconclusive; HT1080 IDH1KD tx: inconclusive; KB-3-1 tox: 9.2µM*; ATXN viability: inconclusive; ATXN2 expr inh: inconclusive

Results for Oc1c(I)cc(Cl)c2cccnc12 ?
HT1080NT lethal: inconclusive; KB-V1 MDR tox: inconclusive; HT1080 IDH1KD tx: 11.6µM*; KB-3-1 tox: inactive; ATXN viability: inconclusive; ATXN2 expr inh: 31.6µM*!

Results for CCOc1ccc(CCN2C(=S)N([C@@H](Cc3ccc(O)cc3)CN3CCC[C@@H]3CN3C(=S)NC[C@@H]3Cc3ccccc3)C[C@@H]2Cc2ccc(O)cc2)cc1 ?
HT1080NT lethal: inconclusive; KB-V1 MDR tox: inactive; HT1080 IDH1KD tx: inconclusive; KB-3-1 tox: inconclusive; ATXN viability: inconclusive; ATXN2 expr inh: 0.0%

How did Cc1c(Cl)cccc1NC(=O)C1CCN(c2nc3ccccc3[nH]2)CC1 do in these assays?
KB-V1 MDR tox: inactive; KB-3-1 tox: inactive

Results for CCc1ccccc1NC(=O)c1ccc(Cn2nc(N3CCN(c4ccccc4)CC3)ccc2=O)o1 ?
KB-V1 MDR tox: inactive; KB-3-1 tox: inactive; ATXN viability: inconclusive; ATXN2 expr inh: 20µM*

What do the screens show for `Cc1ccc(NC(=S)N/N=C2/CCCCc3ccccc32)cc1`?
HT1080NT lethal: -21.3%; KB-V1 MDR tox: inactive; HT1080 IDH1KD tx: -28.6%; KB-3-1 tox: inactive; ATXN viability: inactive; ATXN2 expr inh: 20.0%

Results for CCCN(CC(=O)Nc1ccc(F)c(F)c1F)CC(=O)Nc1c(Cl)cccc1Cl ?
HT1080NT lethal: 3.5%; KB-V1 MDR tox: 18.4µM*; HT1080 IDH1KD tx: 2.6%; KB-3-1 tox: inactive; ATXN viability: inactive; ATXN2 expr inh: 9.0%

Results for N#CC1=C(N)C(C#N)(C#N)[C@H](c2ccoc2)[C@H]2CN(Cc3ccccc3)CC=C12 ?
HT1080NT lethal: inconclusive; KB-V1 MDR tox: inconclusive; HT1080 IDH1KD tx: 2.59µM*; KB-3-1 tox: 5.17µM*; ATXN viability: inconclusive; ATXN2 expr inh: -9.0%

How did Cc1ccc(Cl)cc1NC(=O)C(NS(=O)(=O)c1cccc2nsnc12)c1ccccc1 (configuration not stated) do in these assays?
KB-V1 MDR tox: inactive; KB-3-1 tox: inactive; ATXN viability: inactive; ATXN2 expr inh: -13.0%

How did COC(=O)c1ccc2c(C)c(C(C)(C)O)[nH]c2c1 do in these assays?
HT1080NT lethal: -3.8%; KB-V1 MDR tox: inactive; HT1080 IDH1KD tx: 0.6%; KB-3-1 tox: inactive; ATXN viability: inactive; ATXN2 expr inh: 17.3%

Results for CCCc1nc2ccc(C)cn2c1Cc1ccccc1C(F)(F)F ?
HT1080NT lethal: 25.9µM*; KB-V1 MDR tox: inactive; HT1080 IDH1KD tx: 32.6µM*; KB-3-1 tox: inactive; ATXN viability: inconclusive; ATXN2 expr inh: inconclusive
